Structures are written as SMILES. Several values for one entry are separate records, joined by “and”; a condition that tells them apart may be missing. Identical values can stand only once. Records with an inconclusive call do not appear. Activity calls are given as the source filed them. The rule behind the calls is not given here.

The nature of one assay: dose response, DH231 delta cqsS, luminescence, dry powder (AID 651808). The conditions noted are these: V. cholerae DH231 delta cqsS, luxCDABE luminescence, 6 h; at 80 µM; test 2; stronger effect = higher value.
As for `Cn1nnnc1NCc1ccc(N2CCCC2)cc1`, the max activity (light induction) was -32.9% (inactive).
For `CCCn1nnnc1NCc1ccc(N2CCCC2)cc1`, the max activity (light induction) is -55.4% (inactive).
As for `O=C(Cc1cccc(OC(F)(F)F)c1)NC1CCCC1`, the max activity (light induction) is -5.92% (inactive).
As for `CCC(CC)NC(=O)Cc1ccc(-c2ccccc2)cc1`, the max activity (light induction) was -17.5% (inactive).

The same assay, now with this note: V. cholerae DH231 delta cqsS, luxCDABE luminescence, 6 h; measured here: test 1 replicate run; at 80 µM; test 1; stronger effect = higher value.
`CCn1nnc(NCc2ccc(C)cc2)n1`: the max activity (light induction) is -23%.
As for `CCCn1nnnc1NCc1ccc(C(C)C)cc1`, the max activity (light induction) was -24.4%.
Still for that read-out and setting: under `CCn1nnnc1NCc1ccc(N2CCCC2)cc1` stands -42.4%.
On to `CCn1nnnc1NCc1ccc(C(C)C)cc1`, for which the max activity (light induction) was -24.1% and -23.5%.
As for `Cn1nnnc1NCc1ccc(N2CCCC2)cc1`, the max activity (light induction) is -32.2%.
As for `CCCn1nnnc1NCc1ccc(N2CCCC2)cc1`, the max activity (light induction) was -46.1%.
